PubChem BioAssay (Tox21)
Inconclusive results are not listed. Calls of active or inactive are those of the source. Unless noted, calls follow the shape of the dose curve; as a rule, active = well fitted curve in the direction sought with a large enough effect in the repeat runs; inconclusive = weak or mixed curves; inactive = no such curve, though single readings can be large; an effect the other way counts as inactive or inconclusive.

Columns and labels:
[1] = target: Retinoic acid receptor RXR-alpha (Homo sapiens) (UniProt P19793); test: qHTS assay to identify small molecule agonists of the RXR signaling pathway (AID 1159527; calls by dose curve; also: nearly all actives have a fitted effect of over 35% in size)
Procedure, shortened: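 GeneBLAzer RXR-alpha-UAS-bla HEK 293T cells in 2% charcoal-stripped FBS medium were exposed to compounds for 16 hr at 37 C in agonist mode. Beta-lactamase reporter read as 460/530 nm FRET ratio after 2 hr substrate loading.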

[2] = qHTS assay to identify small molecule antagonists of the retinoid acid receptor (RAR) signaling pathway - cell viability counter screen (AID 1159551); also: nearly all actives have a fitted effect of over 35% in size
Procedure, shortened: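 Luminescent ATP quantitation (CellTiter-Glo) gave cell viability in C3RL4 cells exposed to test chemicals for 6 h at 37 C alongside 1 uM final retinol.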

[3] = qHTS assay to identify small molecule antagonists of the estrogen related receptor (ERR) signaling pathway from Tox21 library - cell viability counter screen (AID 1224834); also: nearly all actives have a fitted effect of over 30% in size
Procedure, shortened: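 Fluorescence from CellTiter-Fluor gives the viability read-out, taken 30 min after reagent addition. Before that, ERR cells seeded 6 h earlier were incubated with compounds for 17.5 h at 37 C.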

[4] = qHTS assay to identify small molecule agonists of the constitutive androstane receptor (CAR) signaling pathway - cell viability counter screen (AID 1224836); also: series mostly up to about 92 µM; nearly all actives have a fitted effect of over 45% in size
Procedure, shortened: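 HepG2 cells stably carrying hCAR and a CYP2B6-2.2kb reporter; 15-concentration compounds plus PK11195 (final 0.75 uM), 23 hr at 37 C/5% CO2. Viability read by CellTiter-Fluor fluorescence.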

[5] = qHTS assay to identify small molecule antagonists of the constitutive androstane receptor (CAR) signaling pathway - cell viability counter screen (AID 1224837); also: series mostly up to about 92 µM; nearly all actives have a fitted effect of over 45% in size
Procedure, shortened: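 HepG2-CYP2B6-hCAR cells, 2500/well, 4 hr pre-incubation; compound titration, 15 conc.; CITCO 50 nM final; 23 hr, 37 C/5% CO2; CellTiter-Fluor, fluorescence intensity.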

[6] = target: Nuclear receptor subfamily 1 group I member 3 (Homo sapiens) (UniProt Q14994); test: qHTS assay to identify small molecule antagonists of the constitutive androstane receptor (CAR) signaling pathway (AID 1224838);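 also: HepG2 cells stably expressing hCAR with CYP2B6 luciferase reporter stimulated by CITCO; nearly all actives have a fitted effect of over 40% in size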
Procedure, shortened: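 HepG2-CYP2B6-hCAR cells; 4 h pre-incubation; cpd (15 conc) + CITCO 50 nM final; 24 h, 37 C/5% CO2; ONE-Glo, luminescence.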

[7] = target: Nuclear receptor subfamily 1 group I member 3 (Homo sapiens) (UniProt Q14994); test: qHTS assay to identify small molecule agonists of the constitutive androstane receptor (CAR) signaling pathway (AID 1224839);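 also: HepG2 cells stably carrying human CAR and a CYP2B6 luciferase reporter; series mostly up to about 92 µM; nearly all actives have a fitted effect of over 15% in size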
Procedure, shortened: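 HepG2 cells stably co-transfected with hCAR and a CYP2B6-2.2kb luciferase reporter; compounds at 15 concentrations with 0.75 uM PK11195 present. After 24 hr at 37 C, luciferase read by ONE-Glo luminescence.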

[8] = qHTS assay to identify small molecule antagonists of the estrogen related receptor signaling pathway with the pleiotropic PPARgamma coactivator (PGC) from Tox21 10K library (AID 1224841; call rule not given here; also: series mostly up to about 92 µM; actives are mostly falling curves and most rising ones were filed inactive; nearly all actives have a fitted effect of over 50% in size)
Procedure, shortened: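 PGC/ERR cell line, 2,000 cells/well; 6 h pre-incubation 37 C/5% CO2; compounds (DMSO) pinned in; 18 h, 37 C; One-Glo, 30 min RT; luminescence.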

[9] = qHTS assay to identify small molecule agonists of the estrogen related receptor signaling pathway with the pleiotropic PPARgamma coactivator (PGC) from Tox21 10K library (AID 1224842); also: nearly all actives have a fitted effect of over 15% in size
Procedure, shortened: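 PGC/ERR reporter cell line, 2,000 cells per well, incubated 6 h at 37 C before 23 nL compound in DMSO was added. After 18 h at 37 C, One-Glo luminescence read following 30 min at room temperature.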

[10] = target: Thyrotropin receptor (Homo sapiens) (UniProt P16473); test: qHTS assay to identify small molecule agonists of the thyroid stimulating hormone receptor (TSHR) signaling pathway (AID 1224843; calls by dose curve; also: nearly all actives have a fitted effect of over 45% in size)
Procedure, shortened: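 TSHR-HEK293 cells in agonist mode, 30 min room-temperature step, then cAMP measured by competitive HTRF (cAMP-d2 with anti-cAMP cryptate) after 1 h at room temperature. Tested at 15 concentrations in triplicate.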

[11] = qHTS assay to identify small molecule agonists of the hypoxia (HIF-1) signaling pathway - cell viability counter screen (AID 1224844; calls by dose curve; also: nearly all actives have a fitted effect of over 50% in size)
Procedure, shortened: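 ME-180 HRE-bla cells, 2,000/well, 0.5% dialyzed FBS; 5 hr settle, 17 hr compound at 37C/5% CO2; CCF4-AM reporter read first, then CellTiter-Glo luminescence after 30 min RT.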

[12] = qHTS assay to identify small molecule agonists of H2AX (AID 1224845; active = well fitted activation curve with a large enough effect in the signal ratio in the repeat runs, not every such curve was filed as active; the % refers to the signal ratio)
Procedure, shortened: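 Wild-type CHO-K1 cells, plated overnight, exposed 3hr at 37C to 15 concentrations (0.76% DMSO final). Lysed, then HTRF anti-pH2AX (S139) cryptate and anti-H2AX-d2 antibodies, 24 hr room temperature; 665/620 nm emission read.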

[13] = qHTS assay to identify small molecule antagonists of the estrogen related receptor signaling pathway with the pleiotropic PPARgamma coactivator (PGC) from Tox21 10K library - cell viability counter screen (AID 1224840; active = well fitted cell-killing curve with a large enough effect in the repeat runs, not every such curve was filed as active; also: nearly all actives have a fitted effect of over 40% in size)
Procedure, shortened: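 PGC/ERR cells, 2,000/well; 6 h pre-incubation 37 C/5% CO2; cpd in DMSO via pin tool; 17.5 h 37 C; CellTiter-Fluor, 30 min; fluorescence.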

[14] = target: Luciferin 4-monooxygenase (Photinus pyralis) (UniProt P08659); test: qHTS assay to identify small molecule inhibitors of firefly luciferase (AID 1224835); also: series mostly up to about 120 µM; nearly all actives have a fitted effect of over 25% in size
Procedure, shortened: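 Biochemical qHTS: compounds run as interplate titrations against purified firefly enzyme, with D-luciferin and ATP each at its KM concentration. Light output recorded by CCD imaging.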

[15] = qHTS assay to identify small molecule agonists of the retinoic acid receptor (RAR) signaling pathway (AID 1159553)
Procedure, shortened: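 Luminescence from a RARE-driven luciferase reporter in C3RL4 cells served as the read-out, measured after 30 min with detection reagent at room temperature. Compounds in DMSO were applied for 6 hr at 37 C following overnight seeding.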

[16] = qHTS assay to identify small molecule antagonists of the estrogen related receptor (ERR) signaling pathway (AID 1224819;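 also: luminescence from an ERR-driven luciferase reporter measured with One-Glo reagent; series mostly up to about 46 µM; nearly all actives have a fitted effect of over 50% in size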)
Procedure, shortened: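 Seed ERR cells 2,000/well; rest 6 h at 37 C/5% CO2; pin compounds in DMSO; incubate 18 h at 37 C; add One-Glo; wait 30 min at room temperature; measure luminescence.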

[17] = qHTS assay to identify small molecule agonists of the estrogen related receptor (ERR) signaling pathway (AID 1224820)
Procedure, shortened: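 Cells: ERR line from NTP, 2,000/well. Pre-incubation 6 h, 37 C/5% CO2. Compound (DMSO) pin transfer, 18 h 37 C. One-Glo, 30 min RT, luminescence.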

[18] = qHTS assay to identify small molecule agonists of the estrogen related receptor signaling pathway with the pleiotropic PPARgamma coactivator (PGC) (AID 1224823)
Procedure, shortened: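 Steps: plate PGC/ERR cells at 2,000 cells/well; incubate 6 h, 37 C/5% CO2; pin-transfer compounds (DMSO); incubate 18 h, 37 C; add One-Glo; 30 min RT; read luminescence.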

[19] = qHTS assay to identify small molecule antagonists of the retinoic acid receptor (RAR) signaling pathway (AID 1159552; also: nearly all actives have a fitted effect of over 50% in size)
Procedure, shortened: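 Retinol signaling pathway inhibitors screened in C3RL4 RARE-luciferase reporter cells seeded overnight at 37 C, then compounds added with 1 uM (final) retinol as pathway substrate. After 6 hr at 37 C, luciferase luminescence read after 30 min at room temperature.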
% is scaled to controls: 0 for no effect and ±100 for the full control effect.

Chain of Nuclear receptor subfamily 1 group I member 3 (Homo sapiens) (Q14994 whole entry, looked up): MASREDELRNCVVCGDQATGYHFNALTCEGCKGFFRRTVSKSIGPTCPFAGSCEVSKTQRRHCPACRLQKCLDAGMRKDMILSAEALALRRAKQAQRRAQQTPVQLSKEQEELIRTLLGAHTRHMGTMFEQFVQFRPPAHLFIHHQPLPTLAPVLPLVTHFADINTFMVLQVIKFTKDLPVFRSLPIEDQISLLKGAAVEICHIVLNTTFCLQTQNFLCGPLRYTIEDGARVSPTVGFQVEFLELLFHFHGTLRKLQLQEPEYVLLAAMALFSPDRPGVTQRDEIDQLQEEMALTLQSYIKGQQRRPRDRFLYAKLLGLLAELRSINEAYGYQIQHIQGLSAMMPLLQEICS
Chain of Luciferin 4-monooxygenase (Photinus pyralis) (P08659 whole entry, looked up): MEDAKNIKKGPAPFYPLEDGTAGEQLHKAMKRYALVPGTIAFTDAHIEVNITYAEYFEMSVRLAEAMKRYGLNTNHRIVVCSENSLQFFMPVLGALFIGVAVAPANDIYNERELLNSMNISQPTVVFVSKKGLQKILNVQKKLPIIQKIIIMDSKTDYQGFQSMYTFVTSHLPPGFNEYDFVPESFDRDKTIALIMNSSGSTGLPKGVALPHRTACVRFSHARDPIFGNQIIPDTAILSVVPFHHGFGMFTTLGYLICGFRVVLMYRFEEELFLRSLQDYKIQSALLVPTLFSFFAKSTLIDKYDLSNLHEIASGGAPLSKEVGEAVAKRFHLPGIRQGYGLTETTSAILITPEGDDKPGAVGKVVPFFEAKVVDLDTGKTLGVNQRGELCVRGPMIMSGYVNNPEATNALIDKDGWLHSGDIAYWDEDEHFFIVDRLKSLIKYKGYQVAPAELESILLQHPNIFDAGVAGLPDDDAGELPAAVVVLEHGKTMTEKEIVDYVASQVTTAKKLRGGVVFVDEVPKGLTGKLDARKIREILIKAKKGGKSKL
Chain of Retinoic acid receptor RXR-alpha (Homo sapiens) (P19793 whole entry, looked up): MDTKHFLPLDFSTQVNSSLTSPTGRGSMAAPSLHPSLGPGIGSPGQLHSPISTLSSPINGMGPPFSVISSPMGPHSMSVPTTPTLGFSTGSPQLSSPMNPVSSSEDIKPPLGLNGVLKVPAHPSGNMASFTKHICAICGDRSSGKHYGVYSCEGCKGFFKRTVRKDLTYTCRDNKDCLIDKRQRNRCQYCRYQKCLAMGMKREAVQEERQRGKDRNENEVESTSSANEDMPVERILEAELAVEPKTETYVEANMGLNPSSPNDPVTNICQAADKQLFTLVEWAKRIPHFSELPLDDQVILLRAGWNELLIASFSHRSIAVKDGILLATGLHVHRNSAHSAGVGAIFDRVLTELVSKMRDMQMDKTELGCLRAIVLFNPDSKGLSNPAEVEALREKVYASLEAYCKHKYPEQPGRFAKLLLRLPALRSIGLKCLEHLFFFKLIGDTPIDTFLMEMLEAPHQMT
Chain of Thyrotropin receptor (Homo sapiens) (P16473 whole entry, looked up): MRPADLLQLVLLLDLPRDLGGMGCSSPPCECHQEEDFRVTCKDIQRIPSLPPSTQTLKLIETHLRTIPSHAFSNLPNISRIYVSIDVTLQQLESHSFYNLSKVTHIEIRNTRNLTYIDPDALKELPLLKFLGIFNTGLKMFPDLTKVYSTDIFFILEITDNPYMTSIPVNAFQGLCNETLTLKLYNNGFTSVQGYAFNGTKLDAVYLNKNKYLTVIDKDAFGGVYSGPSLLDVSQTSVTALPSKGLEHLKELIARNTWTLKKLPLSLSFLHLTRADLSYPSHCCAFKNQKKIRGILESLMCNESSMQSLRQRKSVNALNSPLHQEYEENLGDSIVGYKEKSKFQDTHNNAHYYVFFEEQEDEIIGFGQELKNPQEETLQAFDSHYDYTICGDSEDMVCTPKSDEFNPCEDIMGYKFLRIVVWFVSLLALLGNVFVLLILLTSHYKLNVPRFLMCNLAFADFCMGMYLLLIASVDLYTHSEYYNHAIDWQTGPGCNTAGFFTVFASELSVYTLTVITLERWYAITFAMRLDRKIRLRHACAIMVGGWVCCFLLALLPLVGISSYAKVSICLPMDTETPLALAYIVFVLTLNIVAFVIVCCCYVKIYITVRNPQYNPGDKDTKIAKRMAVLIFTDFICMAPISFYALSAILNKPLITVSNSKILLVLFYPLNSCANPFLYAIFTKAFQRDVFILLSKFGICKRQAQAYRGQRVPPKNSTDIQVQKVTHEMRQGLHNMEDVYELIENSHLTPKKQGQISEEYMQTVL

C=C(C)C(=O)OCCNC(C)(C)C
inactive: Potency [1] | outcome [2] | Potency [3] | Potency [4] | Potency [5] | outcome [6] | Potency [7] | Potency [8] | outcome [9] | Potency [10] | outcome [11] | outcome [12]

CCCCCCCC/C=C\CCCCCCCC(=O)OCCCC
inactive: activation [1] 2.43% [at 15.8 µM] | viability change, negative = cytotoxic [3] -0.0583% [at 19 µM] | viability change, negative = cytotoxic [4] -5.62% [at 19 µM] | activity change, negative = cytotoxicity [5] 3.28% [at 19 µM] | activity, negative = inhibition [6] 20.6% [at 19 µM] | activation [7] 0.178% [at 19 µM] | viability change, negative = cytotoxic [13] -2.58% [at 19 µM] | activation [9] -2.76% [at 19 µM] | activation [10] 1.53% [at 19 µM] | activity change, negative = cytotoxicity [11] -10.5% [at 15.8 µM] | activation (H2AX phosphorylation) [12] 4.47% [at 31.6 µM]

CCCOC(OCCC)OCCC
inactive: Potency [1] | outcome [2] | Potency [3] | Potency [14] | Potency [4] | Potency [5] | outcome [6] | Potency [7] | Potency [8] | outcome [9] | outcome [11] | outcome [12]

COc1ccc2c(c1)C(=O)N(CCc1ccc(S(=O)(=O)NC(=O)NC3CCCCC3)cc1)C(=O)C2(C)C
inactive: Potency [1] | Potency [3] | Potency [4] | Potency [5] | outcome [13] | outcome [12]

CC1=CCC(C(C)C)=CC1
inactive: Potency [1] | outcome [2] | Potency [3] | Potency [14] | Potency [4] | Potency [5] | outcome [6] | outcome [13] | outcome [11] | outcome [12]

O=C1O[C@@H]2[C@@H](O)[C@H](O)O[C@@H]2[C@H]1O
inactive: Potency [1] | outcome [2] | Potency [4] | Potency [5] | outcome [6] | outcome [13] | Potency [8] | outcome [9] | Potency [10] | outcome [11] | outcome [12]

CN(C)c1ccc(C=O)cc1
inactive: Potency [1] | outcome [2] | Potency [3] | Potency [14] | Potency [4] | Potency [5] | outcome [6] | Potency [7] | outcome [13] | Potency [8] | outcome [9] | Potency [10] | outcome [11] | outcome [12]

CC1(C)S[C@@H]2[C@H](N=CN3CCCCCC3)C(=O)N2[C@H]1C(=O)O
inactive: Potency [1] | outcome [2] | Potency [3] | Potency [14] | Potency [4] | Potency [5] | outcome [6] | Potency [7] | outcome [13] | Potency [10] | outcome [12]

C[C@H](N)[C@H](O)c1cccc(O)c1
inactive: Potency [1] | outcome [2] | Potency [15] | Potency [3] | Potency [14] | Potency [4] | Potency [5] | outcome [13] | Potency [10] | outcome [11] | outcome [12]

C=C(C)C1CCC(C)(O)CC1 (centres undefined)
inactive: Potency [1] | Potency [3] | Potency [14] | Potency [4] | Potency [5] | outcome [6] | Potency [7] | Potency [10] | outcome [11] | outcome [12]

CCC(C)NC(N)=O (centres undefined)
inactive: Potency [1] | outcome [2] | Potency [3] | Potency [14] | Potency [4] | Potency [5] | outcome [6] | Potency [7] | outcome [13] | Potency [10] | outcome [11] | outcome [12]

Cc1cccc(C)c1OCC(C)N (centres undefined)
inactive: Potency [1] | outcome [2] | outcome [16] | outcome [17] | outcome [18] | Potency [3] | Potency [4] | Potency [5] | outcome [6] | Potency [7] | Potency [8] | outcome [9] | Potency [10] | outcome [11] | outcome [12]

CCn1ccc(NS(=O)(=O)c2ccc(N)cc2)nc1=O
inactive: Potency [1] | outcome [2] | Potency [3] | Potency [4] | Potency [5] | outcome [6] | Potency [7] | outcome [13] | Potency [8] | outcome [9] | Potency [10] | outcome [11] | outcome [12]

COc1cc2c(cc1OC)C(=O)CC2
inactive: Potency [1] | outcome [2] | Potency [3] | Potency [4] | Potency [5] | outcome [6] | outcome [13] | Potency [10] | outcome [11] | outcome [12]

CCOC(=O)[C@H](CCc1ccccc1)N[C@@H](C)C(=O)N1C(=O)N(C)C[C@H]1C(=O)O
inactive: Potency [1] | outcome [2] | Potency [3] | Potency [14] | Potency [4] | Potency [5] | outcome [6] | outcome [13] | Potency [10] | outcome [11] | outcome [12]

C[C@@H](O)[C@H]1C(=O)N2C(C(=O)O)=C(SCCN=CN)C[C@H]12
inactive: Potency [1] | outcome [2] | outcome [16] | outcome [17] | outcome [18] | Potency [3] | Potency [4] | Potency [5] | outcome [6] | Potency [7] | outcome [13] | Potency [8] | outcome [9] | Potency [10] | outcome [12]

CC(CN)CC(C)(C)CCN (centres undefined)
inactive: Potency [1] | outcome [2] | outcome [19] | Potency [4] | Potency [5] | outcome [6] | Potency [7] | outcome [13] | outcome [11] | outcome [12]
